The supplement of paper PMC6555819

These sequences were tested on RARa homodimer (NR concentration 270 nM) (assay: PBM binding z-score (relative to random genomic background probes); higher = stronger binding; sequences stand for … in GC…GCGATTGACAGCGTAGAATGAAGG).
In short: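 Binding z-scores take random background probes as their reference. They come from custom Agilent 4×180K protein-binding microarrays incubated 1 h with ligand-free nuclear receptor dimers, with antibodies against each partner (one per run) detecting binding. Scanned fluorescence was regression-normalized.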

Sequence	PBM binding z-score
TCATATAGGTAAAGGTGAAAGTAGAACGATATGA	0.341
CCGAGTAGGTTATGCGGCATTCAGGCAACGGTGA	0.296
TCAGCCAGGTGAAGGTAACTCAGGTACGCAGTCG	-0.526
ACTAGCAGGCCAAGTTTGGGTTACTCAAACAAAG	-0.953
CCTCGGAGGAAAACAGGAGGTCAGAGCTGCCAGA	0.262
ATATGTTGGTTAGCTGGGGTCATTCAGACTAGGC	1.53
GCTTACGGGCCAAAGGTTATAGCATGAATAGAAT	0.0801
GCTAGCAGGCCATTTGGGTCACTTAATGACGGGC	-1.06
ATCGAAAGGTCGAAGGTGAGTAAACCCACCCGAA	0.979
TTACCAATGTGAAGGTCGTTGATCCCTCTGTAGA	0.451
TCATATAGGTTATACAGGTGAAAGTCGGCATCTA	1.84
AATACAGGGTCACTAGGCCAGAGCAGGTACGAAT	0.899
CCAGACAAGTGAAAGGTAACTCAGTCTGGTACGC	0.124
CCTACTGGGCCACGAAGGGTCATTGATTCAGTGA	0.673
CAGCTTAGGTCAGGGCCAGTATAGGAGGAACGTT	0.556
TCGCCTAGGTCATGCGGGCCAGTATAGTGTCGGC	-0.685
ATCGAAAGGTCGAGGTGAGTAAAGAGAAAGGGAA	0.627
ATACCAAGGTGATCGTGAGGGCGTTGATACTAAC	0.505
CCTAATGGGCCATCAGGTCATTGATATCAACGTT	0.44
TAGCCTAGGTCATTCGGCCAGTATAGTACGCATC	-0.658

Sequence	PBM binding z-score
TAAATGAGGTTATAAGATCAGGGAACGTTGCAAA	0.307
AGAATAAGGTTAAGATCAGGGAAACAGAATACAT	1.11
TAGCGTAGGTCATTCAGGGGCCAGTATAGAAAGC	0.404
TTTTGTAGATCAAGCAGGTTAAGAAAGCCTGAGT	0.538
ATCTCTAGGTAACCAAGTTCAGTGATTGCCGAAC	0.307
TCATATAGGTAGAAGGTGAAAGTCGGTGTGGTAA	1.42
ACAGACAGGTGATGAAGGTAATTCAGGCTATCAT	0.165
AGAACGAGGGAAATGAGTTGATAGCACGGGTGGC	-0.0061
ACTTACGGGTCAACGAGGTTATAACACGCGTATA	2.39
ACAGACCGGTGATGAAGGTAACTCAGGCTATCAT	0.27
AGAATGAGGTTATACGTAGATCATGGAAGAAAGT	0.298
TGAATGAGGTTGTAAGATCAGGGAACGTTGCAAA	-0.183
ACTAGCAGGCCAAGTTTGGGACACTCAAACAAAG	-0.864
CGTCAAAGTTCAGGGTAACGTAACAGAAAGCAGC	1.09
ACAATTAGTTGAGACGAGGGCAACCGATAGGTTG	0.878
TCGAGTAGGTTAGTCGGGGCATTCAGCCAACATA	-0.698
CAAACTCGGTCAAGGTCAAAGTCGGTTTGTGCCA	1.43
CCTACTGGGACATCAGGTCATTGATATCAACGTT	0.755
AGTCAAAGTTCAGGACGGGGTAACGTAAAGCACG	1.36
ATCTCTAGGTAAAGATAGTTTAGTGAATGCAAAT	0.933
